{
  "source": "PubChem BioAssay (EPA / NIEHS)",
  "note": "The source made the active and inactive calls. The calls were made as follows: active = hit-call score of the fitted dose curve at least 0.9, where 1 is the maximum; inactive = score below 0.9.",
  "data": [
    {"read-out": "Collagen I, COL1A1 (gene 1277)", "assay": "BSK_hDFCGF_CollagenI: BioMAP Diversity Plus: hDFCGF Assay for Collagen I Biomarker Activity (AID 2284250)", "details": "primary human foreskin fibroblasts", "protocol": "BSK_hDFCGF is a cell-based, multiplexed-readout assay that uses foreskin fibroblast, a human skin primary cell, with measurements taken at 24 hours after chemical dosing in a 96-well plate.BSK_hDFCGF_CollagenI is an assay component measured in the BSK_hDFCGF assay. It measures Collagen I antibody related to regulation of gene protein expression using ELISA technology.Data from the assay component BSK_hDFCGF_CollagenI was analyzed at the endpoint, BSK_hDFCGF_CollagenI, in the positive analysis fitting direction relative to DMSO as the negative control and baseline of activity. Using a type of binding reporter, gain or loss-of-signal activity can be used to understand protein changes. To generalize the intended target to other relatable targets, this assay endpoint is annotated to the 'cell adhesion molecules' intended target family, where the subfamily is 'collagen'.\nThe levels of cell surface (or secreted, indicated by the prefix \"s\") biomarker endpoints were measured by ELISA. Overt cytotoxicity to cells in confluent adherent cultures (all systems other than the BT system) was assessed by measuring total protein levels using sulforhodamine B (SRB) staining in parallel cultures at the time of biomarker measurements, indicated as SRB endpoints. For proliferation assays for adherent cell types, individual cell types are cultured at sub-confluence and relative cell numbers quantified by SRB staining at time points optimized for each system (48 h: 3C and CASM3C systems; 72 h: BT and HDF3CGF systems; 96 h: SAg system). SRB was performed by staining cells with 0.1% SRB after fixation with 10% TCA and reading wells at 560 nm.Viability and proliferation of PBMC (T cells) was quantified by Alamar Blue reduction for the SAg and BT systems. For PBMC viability (referred to as PBMC Cytotoxicity within the assay endpoint names), cells were plated (75,000/well in a 96-well plate) and then chemical samples added for 1 h before addition of activators, SEB and TSST-1 (20 ng/mL final concentration each). Cells were incubated for 90 h. Then, Alamar Blue (20 uL/well) (Invitrogen, Cat DAL1100) was added for 6 h, and the plates were read with a fluorescence microplate reader at 546/580 nm (excitation/emission). For PBMC proliferation, cells were plated and activated as above but incubated for only 16 h prior to addition of Alamar Blue. Plates were read after 6 h.", "values": [
      {"smiles": "FC(F)(F)C(F)(C(F)(F)F)C(F)(F)C(F)(F)CC1CO1", "note": "(stereo not given)", "outcome": "inactive"},
      {"smiles": "NC(=O)C(F)(F)C(F)(F)F", "outcome": "inactive"},
      {"smiles": "O=S(=O)(F)C(F)(F)C(F)(F)C(F)(F)C(F)(F)C(F)(F)C(F)(F)C(F)(F)C(F)(F)F", "outcome": "inactive"},
      {"smiles": "COC(=O)C(F)(F)C(F)(F)OC(F)(C(F)(F)F)C(F)(F)OC(F)=C(F)F", "note": "(stereo not given)", "outcome": "inactive"},
      {"smiles": "COP(=O)(CCC(=O)NCO)OC", "outcome": "inactive"},
      {"smiles": "O=C(O)C=CC(F)(C(F)(F)F)C(F)(F)F", "outcome": "inactive"},
      {"smiles": "O=C(O)C(F)(F)C(F)(F)C(=O)O", "outcome": "inactive"},
      {"smiles": "O=C(O)C(F)(OC(F)(F)C(F)(F)C(F)(F)F)C(F)(F)F", "note": "(stereo not given)", "outcome": "inactive"},
      {"smiles": "OCC(F)(F)OC(F)(F)C(F)(F)OC(F)(F)C(F)(F)OC(F)(F)F", "outcome": "inactive"},
      {"smiles": "O=C(O)C(F)(F)OC(F)(F)C(F)(F)OC(F)(F)C(=O)O", "outcome": "inactive"},
      {"smiles": "OCC(F)(F)OC(F)(F)C(F)(F)OC(F)(F)C(F)(F)OC(F)(F)CO", "outcome": "inactive"},
      {"smiles": "O=C(O)C(F)(F)OC(F)(F)C(F)(F)OC(F)(F)F", "outcome": "inactive"},
      {"smiles": "OCC(F)(F)OC(F)(F)C(F)(F)OC(F)(F)CO", "outcome": "inactive"},
      {"smiles": "CC(O)C(F)(F)C(F)(F)F", "note": "(stereo not given)", "outcome": "inactive"},
      {"smiles": "C=CC(=O)OCC(F)(F)C(F)F", "outcome": "inactive"}
    ]}
  ]
}
